For 15 molecules, growth results are on record in PubChem BioAssay (NCI).

Test systems include DU-145 prostate; K-562 leukemia; MALME-3M melanoma; MDA-MB-231 breast; RXF 393 renal; SF-268 CNS; SF-295 CNS; SF-539 CNS; UACC-257 melanoma; M14 melanoma.
Holding throughout (experiment): NCI-60 one-dose screen, 48 h (100 = growth as untreated, 0 = no growth, -100 = all killed)
Conditions in all cases: 10 µM unless noted

Each structure is given as a SMILES string. Several values for one entry are separate records, joined by “and”; a condition that tells them apart may be missing. Equal values may be shown once. The panel holds about 83,000 compounds, 20% with a hit somewhere; the sample as a whole holds those more often.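 Negative percent growth values reflect cell death: -40 means 40% of the cells present at the start died, and -100 means all died.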 Activity calls are given as the source filed them. How the source made its calls: active means growth percent below 10; inactive means the rest.

Turning to `Oc1cccnc1CN1CCOCC1`, the growth is 108% (inactive) and 116% (inactive) in the assay on DU-145 prostate; 108% (inactive) and 105% (inactive) in the assay on K-562 leukemia; 106% (inactive) in the assay with MALME-3M melanoma; 104% (inactive) and 86.9% (inactive) in the assay on MDA-MB-231 breast; 114% (inactive) and 112% (inactive) in the assay on RXF 393 renal; 106% (inactive) and 116% (inactive) in the assay on SF-268 CNS. Further, the growth in the assay with SF-295 CNS was 111% (inactive) and 105% (inactive); with SF-539 CNS, 92.6% (inactive) and 94.9% (inactive); with UACC-257 melanoma, 99.6% (inactive) and 98.2% (inactive); in the assay on M14 melanoma, 109% (inactive) and 103% (inactive).
As for `O=C(O)c1cccc(Br)c1`, the growth in the assay with DU-145 prostate is 113% (inactive) and 114% (inactive); in the assay on K-562 leukemia, 89.4% (inactive) and 93.6% (inactive); in the assay with MALME-3M melanoma, 99.5% (inactive) and 107% (inactive); in the assay on MDA-MB-231 breast it was 97.9% (inactive) and 114% (inactive); in the assay with RXF 393 renal it was 108% (inactive) and 107% (inactive); in the assay with SF-268 CNS, 101% (inactive) and 102% (inactive). Also, the growth in the assay on SF-295 CNS is 94.3% (inactive) and 98.2% (inactive); in the assay on SF-539 CNS, 94% (inactive) and 98.7% (inactive); in the assay with UACC-257 melanoma it was 97.6% (inactive) and 85.2% (inactive); in the assay on M14 melanoma, 99.7% (inactive) and 103% (inactive).
As to `COc1ccc([N+](=O)[O-])cc1OC`, the growth in the assay with DU-145 prostate is 111% (inactive) and 118% (inactive); with K-562 leukemia, 102% (inactive) and 103% (inactive); in the assay on MALME-3M melanoma it was 117% (inactive) and 104% (inactive); in the assay on MDA-MB-231 breast, 111% (inactive) and 108% (inactive); with RXF 393 renal, 114% (inactive) and 104% (inactive); with SF-268 CNS, 100% (inactive) and 108% (inactive). Further, the growth is 102% (inactive) and 105% (inactive) with SF-295 CNS; 93.9% (inactive) and 98% (inactive) with SF-539 CNS; 90.1% (inactive) and 95% (inactive) in the assay with UACC-257 melanoma; 98.9% (inactive) and 113% (inactive) in the assay on M14 melanoma.
Regarding `CC1(CO)CCCC1NCCNC1CCCC1(C)CO` (stereo not given), the growth is 120% (inactive) and 88.9% (inactive) with DU-145 prostate; 110% (inactive) and 99% (inactive) with K-562 leukemia; 116% (inactive) and 103% (inactive) with MALME-3M melanoma; 92.2% (inactive) and 113% (inactive) in the assay on MDA-MB-231 breast; 109% (inactive) and 119% (inactive) in the assay on RXF 393 renal; 115% (inactive) and 105% (inactive) in the assay on SF-268 CNS. The growth in the assay with SF-295 CNS is 94.9% (inactive) and 105% (inactive); in the assay on SF-539 CNS it was 103% (inactive) and 105% (inactive); in the assay on UACC-257 melanoma, 100% (inactive); in the assay with M14 melanoma, 96.7% (inactive) and 103% (inactive).
Consider `CCCCC/C(C)=N\NC(N)=S`, for which the growth with DU-145 prostate is 85.2% (inactive); in the assay with K-562 leukemia, 58.7% (inactive); in the assay on MALME-3M melanoma it was 83.7% (inactive); with MDA-MB-231 breast, 85.9% (inactive); in the assay with RXF 393 renal, 85.7% (inactive); in the assay with SF-268 CNS it was 88.2% (inactive). The growth in the assay on SF-295 CNS was 83.4% (inactive); in the assay on SF-539 CNS, 103% (inactive); in the assay with UACC-257 melanoma, 60% (inactive); with M14 melanoma, 74.5% (inactive).
For `Nc1c(Cl)cc2c(c1Br)C(=O)c1ccccc1C2=O`, the growth was 121% (inactive) in the assay with DU-145 prostate; 83.5% (inactive) with K-562 leukemia; 132% (inactive) with MALME-3M melanoma; 83.3% (inactive) in the assay on MDA-MB-231 breast; 110% (inactive) in the assay on RXF 393 renal; 108% (inactive) with SF-268 CNS. The growth in the assay with SF-295 CNS was 104% (inactive); in the assay on SF-539 CNS it was 84.6% (inactive); in the assay on UACC-257 melanoma, 108% (inactive); in the assay on M14 melanoma it was 108% (inactive).
As to `O=C(c1ccc(Cl)cc1)C1C(c2ccccc2)C1[N+](=O)[O-]` (stereo not given), the growth is 105% (inactive) in the assay with DU-145 prostate; 92.7% (inactive) in the assay with K-562 leukemia; 104% (inactive) in the assay on MALME-3M melanoma; 91.2% (inactive) in the assay with MDA-MB-231 breast; 106% (inactive) with RXF 393 renal; 98.1% (inactive) in the assay on SF-268 CNS. The growth with SF-295 CNS was 103% (inactive); with SF-539 CNS it was 103% (inactive); in the assay on UACC-257 melanoma, 105% (inactive); in the assay on M14 melanoma, 102% (inactive).
On to `CC(=O)Nc1cscc1NC(C)=O`, for which the growth with DU-145 prostate was 98.4% (inactive); with K-562 leukemia, 125% (inactive); with MALME-3M melanoma it was 88.4% (inactive); in the assay with MDA-MB-231 breast, 101% (inactive); in the assay with RXF 393 renal, 107% (inactive); in the assay with SF-268 CNS, 96.2% (inactive). Besides, the growth in the assay on SF-295 CNS was 87.3% (inactive); in the assay on SF-539 CNS it was 90.7% (inactive); in the assay with UACC-257 melanoma, 104% (inactive); in the assay with M14 melanoma, 104% (inactive).
In the case of `O=P(O)(O)OC1C(OP(=O)(O)O)C(OP(=O)(O)O)C(OP(=O)(O)O)C(OP(=O)(O)O)C1OP(=O)(O)O.[Cu+2]` (stereo not given), the growth in the assay on DU-145 prostate was 104% (inactive); in the assay on K-562 leukemia, 94.7% (inactive); in the assay on MALME-3M melanoma, 93.4% (inactive); in the assay on MDA-MB-231 breast, 80.7% (inactive); in the assay with RXF 393 renal it was 125% (inactive); in the assay with SF-268 CNS, 125% (inactive). For the same molecule, the growth is 91% (inactive) in the assay with SF-295 CNS, 72% (inactive) with SF-539 CNS, 80.2% (inactive) in the assay on UACC-257 melanoma and 102% (inactive) in the assay with M14 melanoma.
As to `C#CCOC(=O)C(N)CS` (stereo not given), the growth with DU-145 prostate was 113% (inactive); in the assay with K-562 leukemia, 102% (inactive); with MALME-3M melanoma it was 96.6% (inactive); with MDA-MB-231 breast it was 84.2% (inactive); in the assay on RXF 393 renal, 106% (inactive); in the assay with SF-268 CNS, 96.4% (inactive). Further, the growth was 96.5% (inactive) in the assay with SF-295 CNS, 86.6% (inactive) in the assay on SF-539 CNS, 107% (inactive) in the assay on UACC-257 melanoma and 97.1% (inactive) in the assay with M14 melanoma.
Take `CCOC(=O)C1=C(C)NC(C)=C(C(=O)OCC)C1`: the growth in the assay with DU-145 prostate is 109% (inactive) and 110% (inactive); in the assay on K-562 leukemia, 127% (inactive) and 110% (inactive); in the assay with MALME-3M melanoma, 110% (inactive) and 99.7% (inactive); in the assay with MDA-MB-231 breast, 93.5% (inactive) and 117% (inactive); with RXF 393 renal, 103% (inactive); with SF-268 CNS, 104% (inactive) and 111% (inactive). Also, the growth was 82.6% (inactive) and 95.7% (inactive) in the assay with SF-295 CNS; 90.8% (inactive) and 95.6% (inactive) in the assay on SF-539 CNS; 105% (inactive) and 102% (inactive) in the assay with UACC-257 melanoma; 162% (inactive) and 98% (inactive) in the assay on M14 melanoma.
For `CC1=CC(=O)C=CC1=Nc1ccc(N(C)C)cc1`, the growth in the assay with DU-145 prostate was 107% (inactive) and 71.8% (inactive); with K-562 leukemia, 62% (inactive) and 7.74% (active); with MALME-3M melanoma, 112% (inactive) and 66.4% (inactive); with MDA-MB-231 breast it was 87.1% (inactive); in the assay on RXF 393 renal, 93.2% (inactive) and 50.6% (inactive); with SF-268 CNS, 93.9% (inactive) and 66.9% (inactive). Besides, the growth is 84.7% (inactive) and 65.6% (inactive) in the assay on SF-295 CNS; 94.1% (inactive) and 44.5% (inactive) in the assay with SF-539 CNS; 82% (inactive) in the assay with UACC-257 melanoma; 93.5% (inactive) and 41.1% (inactive) in the assay with M14 melanoma.
As for `CCN(CC)C(=S)SCCO`, the growth in the assay on DU-145 prostate was 107% (inactive); with K-562 leukemia, 97% (inactive); in the assay on MALME-3M melanoma, 99.7% (inactive); with MDA-MB-231 breast, 101% (inactive); in the assay on RXF 393 renal, 106% (inactive); in the assay with SF-268 CNS, 102% (inactive). Also, the growth is 106% (inactive) with SF-295 CNS, 102% (inactive) in the assay on SF-539 CNS, 96.3% (inactive) in the assay on UACC-257 melanoma and 106% (inactive) in the assay on M14 melanoma.
For the molecule `OCc1ccccc1F`, the growth with DU-145 prostate was 11.4% (inactive); with K-562 leukemia, 106% (inactive); with MALME-3M melanoma, 134% (inactive); with MDA-MB-231 breast it was 86.3% (inactive); in the assay with RXF 393 renal, 77.5% (inactive); with SF-268 CNS, 95.8% (inactive). Further, the growth with SF-295 CNS is 72% (inactive); in the assay with SF-539 CNS, 101% (inactive); in the assay with UACC-257 melanoma it was 107% (inactive); with M14 melanoma it was 90.8% (inactive).
Turning to `CC(=O)Nc1ccc(OC(C)=O)cc1`, the growth with DU-145 prostate was -16.4% (active) and 109% (inactive); in the assay on K-562 leukemia, 8.26% (active) and 106% (inactive); in the assay with MALME-3M melanoma, 44.4% (inactive) and 111% (inactive); with MDA-MB-231 breast, -20.3% (active) and 111% (inactive); in the assay on RXF 393 renal, -5.2% (active) and 95.3% (inactive); in the assay on SF-268 CNS, 23.1% (inactive) and 103% (inactive). Further, the growth with SF-295 CNS is 9.59% (active) and 105% (inactive); in the assay on SF-539 CNS it was 2.32% (active) and 95.1% (inactive); in the assay with UACC-257 melanoma, 55.4% (inactive) and 102% (inactive); with M14 melanoma, 0.268% (active) and 103% (inactive).
